Our source for the z-score values is PubChem BioAssay.

This test in a line: JC-1 mitochondrial signal, unstimulated MM1S myeloma – cell-based, JC-1 fluorescence, 24 h, 100 nL compound, profiling panel (AID 1170). Also: test concentration not given here. To be noted: MM1S mitochondrial potential, higher = more signal.
`C=CC[C@@]12N=C(c3ccc(OCCCO)cc3)O[C@@H]1c1ccccc1N(CCS(=O)(=O)c1ccccc1)C2=O` registered a z-score of -1.22.

Turning to `CN(C)CCCNC(=O)[C@@]1(C)c2ccccc2C(=O)N(Cc2cc(C(F)(F)F)cc(C(F)(F)F)c2)[C@H]1c1ccc(CO)cc1`, the z-score was -0.279.

`CC(C)NC(=O)[C@@]1(C)c2ccccc2C(=O)N(C(C)C)[C@H]1c1ccc(CO)cc1` returned a z-score of 1.32.

Consider `O=C(N1CCCCC1)[C@@]1(Cc2ccccc2)COC(c2ccc(OCCCO)cc2)=N1`, for which the z-score was -0.923.

`O=C1C[C@@](C(=O)NCC(F)(F)F)(c2ccc([N+](=O)[O-])cc2)[C@@H](c2ccc(CO)cc2)N1C1CCCCC1` registered a z-score of 0.0421.

With `O=C1c2ccccc2[C@](Cc2ccccc2I)(C(=O)NCc2ccccc2)[C@H](c2ccc(CO)cc2)N1C1CCCCC1`, the z-score came out at 0.551.

`C=CC[C@@]1(C(=O)N2CCCCC2)N=C(c2ccc(OCCCO)cc2)O[C@@H]1c1ccccc1` gave a z-score of 0.0448.

Turning to `C=CCOC(=O)[C@@H]1[C@H]2C(=O)O[C@H](c3ccccc3)[C@H](c3ccccc3)N2[C@H](c2ccc(OCCOC(=O)[C@H]3C[C@H]4C(=O)N[C@@H](CCCC[N+](C)(C)C)C(=O)N4[C@H]3c3ccc(O)cc3)cc2)[C@@]12C(=O)Nc1ccc(I)cc12`, the z-score is -1.13.

`C[C@H]1ON(c2ccc(C(=O)OC(C)(C)C)cc2)[C@@H](c2ccc(O)cc2)[C@@H]1C(=O)N1C(=O)OC[C@@H]1c1ccccc1`: the z-score is -2.36.

On to `Cc1c(NC(=O)/C(C#N)=C/C=C/c2ccccc2[N+](=O)[O-])c(=O)n(-c2ccccc2)n1C`, for which the z-score is -0.994.

`CC(C)(C)OC(=O)CC[C@]1(C(=O)NCCN2CCOCC2)N=C(c2ccc(OCCCO)cc2)O[C@H]1c1ccccc1N=[N+]=[N-]` gave a z-score of -0.961.

The molecule `CCOC(=O)[C@H]1C/C=C/C[C@H](C(=O)OCC)C(=O)O[C@H]2[C@@H](OC)O[C@H](CO)[C@@H](OC(=O)Nc3ccc(OC)cc3)[C@@H]2OC1=O` came in with a z-score of -0.998.

On to `O=C1NC(=O)C2C1C=CC(C(O)c1c(F)cccc1Cl)N2Nc1ccccn1` (stereo not given), for which the z-score was determined as 0.15.

Consider `COc1ccc([Si](C)(C)[C@@H]2[C@@H](CCO)O[C@]3(C(=O)N(Cc4cccc(N5C(=O)c6ccccc6Oc6ccccc65)c4)c4ccccc43)[C@H]2C)cc1`, for which the z-score was -1.82.

Take `Cc1ccc(S[C@]2(C(=O)NCc3ccccc3)CC(=O)N(C(C)C)[C@@H]2c2ccc(CO)cc2I)cc1`: the z-score was -1.12.

Molecule `CC(C)CCC[C@@H](C)[C@H]1CC[C@@]2(C)C3=C(CC[C@]12C)[C@@]1(C)CC[C@H](OC(=O)c2ccc(Br)cc2)C(C)(C)C1CC3` (stereo not given in full) came in with a z-score of -0.902.

`NC(=O)N1C(=O)C2C(C1=O)C1C=C(c3ccc(CO)cc3)C2C(C2CC2)N1Cc1sc2ccccc2c1Cl` (stereo not given) displayed a z-score of -0.311.

For `C=CCN1C(=O)[C@@]2(O[C@@H](CCn3cc([C@H](O)c4ccccc4)nn3)[C@H]([Si](C)(C)c3ccc(OC)cc3)[C@H]2C)c2ccccc21`, the z-score was -0.364.

Turning to `CC1CC/C=C\[C@H]2OC34C=CCN(CCN5CCOCC5)C(=O)[C@H]3N(CCO)C(=O)[C@@H]4C2C(=O)O1` (stereo not given in full), the z-score came to 0.671.

On to `C=CCOC(=O)[C@H]1[C@@H]2C(=O)O[C@@H](c3ccccc3)[C@@H](c3ccccc3)N2[C@@H](c2ccc(OCCOC(=O)[C@H]3C[C@H]4C(=O)N[C@@H](Cc5ccccc5)C(=O)N4[C@H]3c3ccc(O)cc3)cc2)[C@]12C(=O)Nc1ccc(I)cc12`, for which the z-score was -1.04.

Consider `COc1ccc(C#Cc2ccc3c(c2)[C@]2(C(=O)N3)[C@H](C(=O)N3CCc4cc(OC)c(OC)cc4C3)[C@H]3C(=O)O[C@H](c4ccccc4)[C@H](c4ccccc4)N3[C@@H]2c2ccc(O)cc2)cc1`, for which the z-score was -1.09.

Turning to `O=C1O[C@@H](c2ccccc2)[C@@H](c2ccccc2)N2[C@@H](c3ccccc3OCCO)[C@]3(C(=O)Nc4ccccc43)[C@@H](C(=O)NC[C@H](O)c3ccccc3)[C@H]12`, the z-score was -2.09.

For `C[C@]1(C(=O)NC2CC2)c2ccccc2C(=O)N(Cc2ccc(OC(F)(F)F)cc2)[C@H]1c1ccc(CO)cc1`, the z-score was -0.316.

`NC(=O)NCC#Cc1ccc2c(c1)[C@]1(C(=O)N2)[C@H](C(=O)Nc2nc3ccccc3s2)[C@H]2C(=O)O[C@H](c3ccccc3)[C@H](c3ccccc3)N2[C@@H]1c1ccc(O)cc1` had a z-score of -1.9.

In turn, `COc1ccc(CCNC(=O)[C@@]2(Sc3ccc(C)cc3)CC(=O)N(Cc3cc(C(F)(F)F)cc(C(F)(F)F)c3)[C@@H]2c2ccc(CO)cc2I)cc1` had a z-score of -2.1.

On to `CN(C)CCCNC(=O)[C@@H]1c2ccccc2C(=O)N(Cc2ccc(OC(F)(F)F)cc2)[C@H]1c1ccc(CO)cc1`, for which the z-score was -1.13.

As for `COCCCNC(=O)[C@@]1(Sc2ccc(C)cc2)CC(=O)N(C2Cc3ccccc3C2)[C@@H]1c1ccc(CO)cc1I`, the z-score is -1.34.

On to `CCCCC(CC)C(O)C1C=CC2C(=O)N(c3ccccc3)C(=O)C2N1Nc1ccc([N+](=O)[O-])cc1` (stereo not given), for which the z-score is -1.03.

Take `CC(C)C(=C=CC[C@@H](O)c1ccccc1OCCO)C[C@@H](O)COCc1ccccc1`: the z-score was found to be 0.339.

The molecule `C[C@H]1C2=C3C(CC[C@H]4C(OCc5ccc(F)cc5C(F)(F)F)OC[C@](C)([C@@H]34)N(C(=O)OC(C)(C)C)C2)C2COC(=O)OCC21` (stereo not given in full) gave a z-score of -0.183.

The molecule `CCOC(=CC(=O)OC)CC(O)c1cccc(Cl)c1` (stereo not given) displayed a z-score of -0.69.

`COc1cc(OC)c(C(O)C2C=CC3C(=O)N(c4ccccc4)C(=O)C3N2Nc2ccc(C#N)cc2)cc1Br` (stereo not given) gave a z-score of -0.00738.

Take `CN(C)CCCNC(=O)[C@@H]1c2ccccc2C(=O)N(CC23CC4CC(CC(C4)C2)C3)[C@H]1c1ccc(CO)cc1`: the z-score was -1.73.

The molecule `COc1cc2c(cc1OC)CN(C(=O)[C@H]1[C@@H]3C(=O)O[C@@H](c4ccccc4)[C@@H](c4ccccc4)N3[C@@H](c3ccc(OCCO)cc3)[C@]13C(=O)Nc1ccc(C#CCCO)cc13)CC2` came in with a z-score of -1.07.

Molecule `COCCOC(=O)N1C(=O)[C@@]2(c3cc(C#CC4=CCCCC4)ccc31)[C@H](c1ccccc1OCCO)N1[C@H](c3ccccc3)[C@H](c3ccccc3)OC(=O)[C@H]1[C@@H]2C(=O)N1CCc2cc(OC)c(OC)cc2C1` came in with a z-score of -1.32.
